Experimental data: PubChem BioAssay AID1159580 (chemical genetic matrix, 2015)
The whole screen tested about 5,500 compounds, of which about 2,000 (36%) were called active. Inconclusive results (about 18%) are left out. Rule as the data show it: active = normalized growth mostly below about 0.91 (no sharp cut-off); inconclusive = no clear call, values can overlap the other calls; inactive = mostly above about 0.92. The list shows a part of the results.

Assay: chemical genetic growth profiling, strain panel (AID 1159580);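 also: tested at 20 µM; growth read once vehicle control cultures reached saturation at 30 °C; 1 = growth at the plate median or of vehicle wells; lower values mean less growth of the strain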
Conditions: S. cerevisiae deletion strains, growth OD
[1] = locus YAR019C, strain CDC15, stronger effect = lower value
[2] = locus YBL105C, strain PKC1, stronger effect = lower value
[3] = locus YBR135W, strain CKS1, stronger effect = lower value
[4] = locus YBR136W, strain MEC1, stronger effect = lower value
[5] = locus YBR160W, strain CDC28, stronger effect = lower value
[6] = locus YDL017W, strain CDC7, stronger effect = lower value
[7] = locus YDL028C, strain MPS1, stronger effect = lower value
[8] = locus YDL101C, strain DUN1, stronger effect = lower value
[9] = locus YDL108W, strain KIN28, stronger effect = lower value
[10] = locus YDL132W, strain cdc53, stronger effect = lower value
[11] = locus YDL214C, strain PRR2, stronger effect = lower value
[12] = locus YDR052C, strain DBF4, stronger effect = lower value
[13] = locus YDR054C, strain cdc34, stronger effect = lower value
[14] = locus YDR226W, strain ADK1, stronger effect = lower value
[15] = locus YDR477W, strain SNF1, stronger effect = lower value
[16] = locus YER123W, strain YCK3, stronger effect = lower value
[17] = locus YER133W, strain GLC7, stronger effect = lower value
[18] = locus YFL009W, strain cdc4, stronger effect = lower value
[19] = locus YFL029C, strain CAK1, stronger effect = lower value
[20] = locus YFR003C, strain YPI1, stronger effect = lower value
[21] = locus YFR019W, strain FAB1, stronger effect = lower value
[22] = locus YFR028C, strain CDC14, stronger effect = lower value
[23] = locus YGR040W, strain KSS1, stronger effect = lower value
[24] = locus YGR052W, strain FMP48, stronger effect = lower value
[25] = locus YGR092W, strain DBF2, stronger effect = lower value
[26] = locus YHR030C, strain SLT2, stronger effect = lower value
[27] = locus YHR079C, strain IRE1, stronger effect = lower value
[28] = locus YHR082C, strain KSP1, stronger effect = lower value
[29] = locus YHR205W, strain SCH9, stronger effect = lower value
[30] = locus YIL147C, strain SLN1, stronger effect = lower value
[31] = locus YJL095W, strain BCK1, stronger effect = lower value
[32] = locus YJL128C, strain PBS2, stronger effect = lower value
[33] = locus YJL157C, strain FAR1, stronger effect = lower value
[34] = locus YJR016C, strain ILV3, stronger effect = lower value
[35] = locus YJR066W, strain TOR1 (second series), stronger effect = lower value
[36] = locus YJR066W, strain TOR1, stronger effect = lower value
[37] = locus YKL048C, strain ELM1, stronger effect = lower value
[38] = locus YKL067W, strain YNK1, stronger effect = lower value
[39] = locus YKL101W, strain HSL1, stronger effect = lower value
[40] = locus YKL193C, strain SDS22, stronger effect = lower value
[41] = locus YKL203C, strain TOR2, stronger effect = lower value
[42] = locus YLR113W, strain HOG1, stronger effect = lower value
[43] = locus YLR133W, strain CKI1, stronger effect = lower value
[44] = locus YLR403W, strain SFP1, stronger effect = lower value
[45] = locus YML070W, strain DAK1, stronger effect = lower value
[46] = locus YMR001C, strain CDC5, stronger effect = lower value
[47] = locus YMR205C, strain PFK2 (second series), stronger effect = lower value
[48] = locus YMR277W, strain FCP1, stronger effect = lower value
[49] = locus YNL006W, strain LST8, stronger effect = lower value
[50] = locus YNL020C, strain ARK1, stronger effect = lower value
[51] = locus YNL161W, strain CBK1, stronger effect = lower value
[52] = locus YNL183C, strain NPR1, stronger effect = lower value
[53] = locus YNL207W, strain RIO2, stronger effect = lower value
[54] = locus YNL222W, strain SSU72, stronger effect = lower value
[55] = locus YNL307C, strain MCK1 (second series), stronger effect = lower value
[56] = locus YOL078W, strain AVO1, stronger effect = lower value
[57] = locus YOL136C, strain PFK27, stronger effect = lower value
[58] = locus YOR061W, strain CKA2, stronger effect = lower value
[59] = locus YOR119C, strain RIO1, stronger effect = lower value
[60] = locus YOR231W, strain MKK1, stronger effect = lower value
[61] = locus YOR329C, strain SCD5, stronger effect = lower value
[62] = locus YPL031C, strain PHO85, stronger effect = lower value
[63] = locus YPL153C, strain RAD53, stronger effect = lower value
[64] = locus YPL204W, strain HRR25, stronger effect = lower value
[65] = locus YPL209C, strain IPL1, stronger effect = lower value
[66] = locus YPL256C, strain CLN2, stronger effect = lower value
[67] = locus YPR025C, strain CCL1, stronger effect = lower value
[68] = locus YPR106W, strain ISR1, stronger effect = lower value
[69] = locus YPR111W, strain DBF20, stronger effect = lower value
[70] = strain NNK1, stronger effect = lower value
[71] = strain TSCII, stronger effect = lower value

Measured: normalized growth

COc1cc(N=Cc2cc(Cl)cc(Cl)c2OS(=O)(=O)c2ccc(C)cc2)c(OC)cc1Cl
active: [26] 0.651 | [42] 0.85 | [66] 0.86
inactive: [1] 0.935 | [2] 0.948 | [3] 0.943 | [4] 0.944 | [5] 0.927 | [6] 0.957 | [7] 0.921 | [8] 0.951 | [9] 0.936 | [10] 0.942 | [11] 0.891 | [12] 0.958 | [13] 0.947 | [14] 0.946 | [15] 0.914 | [16] 0.896 | [17] 0.929 | [18] 0.926 | [19] 0.932 | [20] 0.952 | [21] 0.955 | [22] 0.919 | [23] 0.918 | [24] 0.917 | [25] 0.849 | [27] 0.794 | [28] 0.829 | [29] 0.846 | [30] 0.949 | [31] 0.903 | [32] 0.884 | [33] 0.928 | [34] 0.963 | [35] 0.943 | [36] 0.805 | [37] 0.939 | [38] 0.897 | [39] 0.902 | [40] 0.946 | [41] 0.991 | [43] 0.906 | [44] 0.911 | [45] 0.902 | [46] 0.934 | [47] 0.923 | [48] 0.922 | [49] 0.955 | [50] 0.903 | [51] 0.95 | [52] 0.941 | [53] 0.952 | [54] 0.92 | [55] 0.921 | [56] 0.94 | [57] 0.881 | [58] 0.945 | [59] 0.924 | [60] 0.845 | [61] 0.958 | [62] 0.926 | [63] 0.911 | [64] 0.906 | [65] 0.947 | [67] 0.948 | [68] 0.942 | [69] 0.901 | [70] 0.943 | [71] 0.935

COC(=O)c1ccc([N+](=O)[O-])cc1Cl
inactive: locus YAL013W, strain DEP1, stronger effect = lower value 0.991 | locus YBR229C, strain ROT2, stronger effect = lower value 0.998 | locus YCL061C, strain MRC1, stronger effect = lower value 1 | [8] 0.989 | locus YDL134C, strain PPH21, stronger effect = lower value 0.983 | locus YDR150W, strain NUM1, stronger effect = lower value 0.923 | locus YEL061C, strain CIN8, stronger effect = lower value 0.988 | locus YGR078C, strain PAC10, stronger effect = lower value 0.993 | [26] 0.989 | locus YHR087W, strain rtc3, stronger effect = lower value 1.01 | locus YJL187C, strain SWE1, stronger effect = lower value 0.991 | locus YJR043C, strain POL32, stronger effect = lower value 1.02 | locus YJR075W, strain HOC1, stronger effect = lower value 0.996 | locus YLR039C, strain RIC1, stronger effect = lower value 0.983 | locus YLR058C, strain SHM2 (second series), stronger effect = lower value 0.983 | locus YLR085C, strain ARP6, stronger effect = lower value 0.881 | locus YLR262C, strain YPT6, stronger effect = lower value 1 | locus YML094W, strain GIM5, stronger effect = lower value 0.964 | locus YMR219W, strain ESC1, stronger effect = lower value 0.992 | locus YMR263W, strain SAP30, stronger effect = lower value 0.992 | locus YMR307W, strain GAS1, stronger effect = lower value 1.05 | locus YNL128W, strain TEP1, stronger effect = lower value 0.985 | locus YNL153C, strain GIM3, stronger effect = lower value 1.01 | locus YNL298W, strain CLA4 (second series), stronger effect = lower value 0.97 | locus YNL322C, strain KRE1, stronger effect = lower value 1 | locus YNR030W, strain Alg12, stronger effect = lower value 1.01 | locus YOL006C, strain TOP1, stronger effect = lower value 0.756 | locus YPL055C, strain LGE1, stronger effect = lower value 0.95 | locus YPL241C, strain CIN2, stronger effect = lower value 0.992 | locus YPR135W, strain CTF4, stronger effect = lower value 1.03

COc1cc(C(=O)Oc2c(Cl)cc(Cl)cc2C=Nc2cccc(C(F)(F)F)c2)cc(OC)c1OC
inactive: [1] 0.977 | [2] 0.976 | [3] 0.971 | [4] 0.973 | [5] 0.968 | [6] 0.974 | [7] 0.962 | [8] 0.986 | [9] 0.966 | [10] 0.963 | [12] 0.983 | [13] 0.959 | [14] 0.965 | [18] 0.957 | [19] 0.978 | [20] 0.972 | [22] 0.951 | [30] 0.972 | [32] 0.917 | [34] 0.986 | [35] 0.775 | [40] 0.971 | [46] 0.975 | [48] 0.97 | [49] 0.981 | [51] 0.977 | [53] 0.982 | [54] 0.969 | [56] 0.969 | [61] 0.978 | [65] 0.976 | [67] 0.966 | [68] 0.965 | [69] 0.931 | [70] 0.98 | [71] 0.967
active: [11] 0.627 | [15] 0.589 | [16] 0.422 | [17] 0.585 | [21] 0.702 | [23] 0.636 | [24] 0.556 | [25] 0.308 | [26] 0.363 | [27] 0.388 | [28] 0.484 | [29] 0.465 | [31] 0.421 | [33] 0.617 | [36] 0.368 | [37] 0.78 | [38] 0.605 | [39] 0.648 | [41] 0.693 | [42] 0.488 | [43] 0.626 | [44] 0.473 | [45] 0.583 | [47] 0.656 | [50] 0.594 | [52] 0.497 | [55] 0.555 | [57] 0.548 | [58] 0.576 | [59] 0.597 | [60] 0.465 | [62] 0.574 | [63] 0.578 | [64] 0.562 | [66] 0.443
